The values that follow come from PubChem BioAssay (EPA / NIEHS).

Molecules are shown by their SMILES. Results filed as inconclusive are left out. Activity calls are given as the source filed them. How the source made its calls, unless noted: active means hit-call score of the fitted dose curve at least 0.9, where 1 is the maximum; inactive means score below 0.9.

Test [1] concerns the target Estrogen-related receptor gamma (Homo sapiens) (UniProt P62508). As to the kind of experiment: ATG_ERRg_TRANS: Attagene TRANS-FACTORIAL HepG2 Assay for human Estrogen-Related Receptor gamma (ERRg) (AID 2282977; active means hit-call score of the fitted dose curve at least 0.9, where 1 is the maximum;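 further: hits increase reporter signal over DMSO so potencies reflect activators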). Particulars: HepG2 Attagene TRANS reporter, ERRg transactivation. In a few lines:
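Transient HepG2 transfectants, 24 h compound exposure, GAL4-UAS reporter mRNA by RT-PCR/6-FAM labelling/capillary electrophoresis; positive direction vs DMSO.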

Test [2] addresses Oxysterols receptor LXR-alpha (Homo sapiens) (UniProt Q13133). The test is described as follows: ATG_LXRa_TRANS: Attagene TRANS-FACTORIAL HepG2 Assay for human Liver X Receptor alpha (LXRa) (AID 2282980; active means hit-call score of the fitted dose curve at least 0.9, where 1 is the maximum). Particulars: HepG2 Attagene TRANS reporter, LXRa transactivation. In a few lines: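 HepG2 cells were transiently transfected with multiplexed reporter units driven by chimeric LXRa–GAL4 fusion proteins, then dosed for 24 h. Reporter mRNA was quantified by RT-PCR, fluorescent labelling and capillary electrophoresis; gain of signal fitted against DMSO baseline.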

Test [3] concerns the target Oxysterols receptor LXR-beta (Homo sapiens) (UniProt P55055). The test is described as follows: ATG_LXRb_TRANS: Attagene TRANS-FACTORIAL HepG2 Assay for human Liver X Receptor beta (LXRb) (AID 2282981; active means hit-call score of the fitted dose curve at least 0.9, where 1 is the maximum). Particulars: HepG2 Attagene TRANS GAL4-LXRb reporter, mRNA. Summed up:
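HepG2 cells transiently transfected with multiple reporter transcription units carrying chimeric NR-Gal4 proteins acting on GAL4-UAS reporters; compound exposure 24 h. Reporter mRNA quantified by RT-PCR, 6-FAM labelling, HpaI digestion and capillary electrophoresis; gain of signal versus DMSO.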

Test [4] has as its target Hepatocyte nuclear factor 4-alpha (Homo sapiens) (UniProt P41235). The test is described as follows: ATG_HNF4a_TRANS: Attagene TRANS-FACTORIAL HepG2 Assay for human Hepatocyte Nuclear Factor 4 alpha (HNF4a) (AID 2282982; active means hit-call score of the fitted dose curve at least 0.9, where 1 is the maximum). Particulars: HepG2 HNF4a transactivation reporter, mRNA readout. In a few lines: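 HepG2 cells transiently transfected with multiplexed GAL4-UAS reporter units responsive to chimeric NR-GAL4 proteins; compound exposure 24 h. Reporter mRNA quantified by RT-PCR, 6-FAM labelling, HpaI digestion and capillary electrophoresis; gain of signal versus DMSO baseline.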

Test [5] can be described thus: ATG_M_06_TRANS: Attagene TRANS-FACTORIAL HepG2 Assay for M06 Transcription Factor (Internal Marker) (AID 2282983; active means hit-call score of the fitted dose curve at least 0.9, where 1 is the maximum). Particulars: HepG2 Attagene TRANS M06 internal marker reporter. Summed up: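 HepG2 cells transiently transfected with multiplexed GAL4-UAS reporter transcription units; after 24 h compound exposure, reporter mRNA measured by RT-PCR, FAM-labelled primer extension, HpaI digestion and capillary electrophoresis. Gain-of-signal fitted versus DMSO baseline; background control readout.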

Test [6] addresses Nuclear receptor subfamily 4 group A member 2 (Homo sapiens) (UniProt P43354). The test is described as follows: ATG_NURR1_TRANS: Attagene TRANS-FACTORIAL HepG2 Assay for human Nuclear Receptor Related Protein 1 (NURR1) (AID 2282985; active means hit-call score of the fitted dose curve at least 0.9, where 1 is the maximum). To be noted: HepG2 Attagene TRANS reporter, mRNA readout. In a few lines:
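HepG2 cells transiently transfected with GAL4-UAS reporter units and chimeric NR-Gal4 constructs; chemical exposure 24 h. Reporter mRNA quantified by RT-PCR, fluorescent labelling and capillary electrophoresis; gain of signal fitted relative to DMSO baseline.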

Test [7] concerns the target Transcriptional activator Myb (Homo sapiens) (UniProt P10242). As to the kind of experiment: ATG_Myb_CIS: Attagene CIS-FACTORIAL HepG2 Assay for human Myeloblastosis (Myb) Proto-Oncogene Transcription Factor (AID 2282986). Particulars: HepG2 Attagene CIS-FACTORIAL Myb reporter transcription; actives raise or lower the signal. In a few lines: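 Transiently transfected HepG2 cells carrying a multiplexed cis-promoter reporter set report endogenous Myb activity after 24 h compound exposure. Reporter mRNA is read by RT-PCR with capillary electrophoresis of fluorescent products, fitted bidirectionally against DMSO.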

A short description of test [8]: ATG_NFI_CIS: Attagene CIS-FACTORIAL HepG2 Assay for human Nuclear Factor I (NFI) (AID 2282989). To be noted: HepG2 cis-regulatory reporter, NFI response element transcription; actives raise or lower the signal. In a few lines:
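Reporter transcripts were measured by RT-PCR with fluorescent primer extension and capillary electrophoresis 24 h post-treatment. HepG2 cells carried transiently transfected cis-regulated reporter constructs reporting endogenous factor activity; gain or loss fitted against DMSO baseline.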

Test [9] concerns the target Myc proto-oncogene protein (Homo sapiens) (UniProt P01106). As to the kind of experiment: ATG_Myc_CIS: Attagene CIS-FACTORIAL HepG2 Assay for human Myelocytomatosis (Myc) Proto-Oncogene Transcription Factor (AID 2282990). To be noted: HepG2, Attagene cis-reporter transcription factor activity; actives raise or lower the signal. Summed up:
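DMSO-normalised, bidirectionally fitted reporter mRNA signal. HepG2 cells transfected with cis reporter constructs, treated 24 h; transcripts detected by RT-PCR, 6-FAM primer extension and CE.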

Test [10] in a line: ATG_NF_kB_CIS: Attagene CIS-FACTORIAL HepG2 Assay for human Nuclear Factor Kappa B (NF-kB) (AID 2282991). Particulars: HepG2 Attagene cis-factorial NF-kB reporter mRNA; actives raise or lower the signal. Summed up:
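HepG2 cells transfected with cis-promoter-driven reporter units, so endogenous transcription factor activity is measured. Reporter mRNA quantified 24 h after dosing by RT-PCR and capillary electrophoresis, with bidirectional fitting against DMSO.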

Test [11] in a line: ATG_NRF2_ARE_CIS: Attagene CIS-FACTORIAL HepG2 Assay for human Nuclear Factor Erythroid 2 Related Factor 2 (NFR2) response to Antioxidant Response Elements (ARE) (AID 2282992).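 Further: reporter mRNA level measured by RT-PCR and capillary electrophoresis fluorescence.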 To be noted: HepG2 Attagene ARE/NRF2 reporter, transcription factor activity; actives raise or lower the signal. In a few lines:
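Transient MRTU transfection of HepG2; 24 h compound exposure; TriZol RNA, RT with oligo(dT), PCR, 6-FAM primer extension, HpaI cut, CE. Bidirectional fit vs DMSO.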

A short description of test [12]: ATG_Oct_MLP_CIS: Attagene CIS-FACTORIAL HepG2 Assay for human Octamer-Binding Transcription Factor (Oct) (AID 2282993). Particulars: HepG2 Attagene cis-factorial Oct reporter, mRNA; actives raise or lower the signal. Summed up:
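Readout is reporter transcript level from RT-PCR with fluorescent primer extension and capillary electrophoresis, fitted in both directions against DMSO. Transfected HepG2 reporter units report endogenous factor activity after 24 h dosing.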

Test [13] is described as follows: BSK_3C_TissueFactor: BioMAP Diversity Plus: 3C Assay for Tissue Factor Biomarker Activity (AID 2282997). Particulars: BioMAP 3C HUVEC, tissue factor biomarker readout; actives raise or lower the signal. Summed up:
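Primary human umbilical vein endothelial cells in the 3C system were exposed to test chemical for 24 h, then Tissue Factor measured by ELISA. Activity was fitted bidirectionally against DMSO as negative control and baseline.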

Test [14] can be described thus: BSK_3C_uPAR: BioMAP Diversity Plus: 3C Assay for Urokinase-type plasminogen activator receptor (uPAR) Biomarker Activity (AID 2282998). To be noted: BioMAP 3C HUVEC, uPAR biomarker ELISA; actives raise or lower the signal. Summed up:
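Cell-surface uPAR on HUVEC (3C system) read by ELISA at 24 h post-treatment, with DMSO as baseline and fitting in both directions. Parallel cultures stained with SRB to flag overt cytotoxicity.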
In general terms: An ELISA detects its analyte on a solid surface through an enzyme-linked reagent.

Test [15] can be described thus: ATG_M_32_TRANS: Attagene TRANS-FACTORIAL HepG2 Assay for M32 Transcription Factor (Internal Marker) (AID 2282984; active means hit-call score of the fitted dose curve at least 0.9, where 1 is the maximum). To be noted: HepG2 Attagene TRANS M32 internal marker reporter. In a few lines:
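HepG2 cells transiently transfected with multiple GAL4-UAS reporter transcription units, dosed for 24 hours; reporter mRNA quantified by RT-PCR, 6-FAM primer extension, HpaI digestion and capillary electrophoresis. Gain-of-signal fitted versus DMSO baseline; internal background-control marker.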

Test [16] addresses Glucocorticoid receptor (Homo sapiens) (UniProt P04150). The test is described as follows: ATG_GR_TRANS: Attagene TRANS-FACTORIAL HepG2 Assay for human Glucocorticoid Receptor (GR) (AID 2282978; active means hit-call score of the fitted dose curve at least 0.9, where 1 is the maximum;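 further: activators score as hits since higher reporter transcript over DMSO is fitted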). To be noted: HepG2 Attagene TRANS GR reporter, mRNA transcription. In a few lines:
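HepG2 cells transiently transfected with GAL4-UAS reporter units and exogenous GR-Gal4 chimera, dosed 24 h. Reporter mRNA by RT-PCR, FAM labeling, HpaI digest and capillary electrophoresis; gain-of-signal fit versus DMSO.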

Test [17] addresses Nuclear respiratory factor 1 (Homo sapiens) (UniProt Q16656). As to the kind of experiment: ATG_NRF1_CIS: Attagene CIS-FACTORIAL HepG2 Assay for human Nuclear Respiratory Factor 1 (NRF1) Orphan Gene (AID 2282987). Particulars: HepG2 NRF1 cis-element reporter, Attagene multiplex; actives raise or lower the signal. Summed up: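 HepG2 cells transiently transfected with multiple cis-regulated reporter units, exposed 24 h. Reporter mRNAs measured by RT-PCR, fluorescent labelling, HpaI digestion and capillary electrophoresis; bidirectional fitting against DMSO.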

Test [18] is described as follows: ATG_GAL4_TRANS: Attagene TRANS-FACTORIAL HepG2 Assay for GAL4 (Internal Marker) (AID 2282976; active means hit-call score of the fitted dose curve at least 0.9, where 1 is the maximum). Particulars: HepG2 Attagene TRANS GAL4 internal marker reporter. In a few lines:
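HepG2 cells transiently transfected with multiplexed GAL4-UAS reporter constructs were dosed for 24 h. Reporter mRNA was measured by RT-PCR, 6-FAM primer extension, HpaI digestion and capillary electrophoresis, and gain of signal was fitted relative to DMSO.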

The target of test [19] is Cellular tumor antigen p53 (Homo sapiens) (UniProt P04637). As to the kind of experiment: ATG_p53_CIS: Attagene CIS-FACTORIAL HepG2 Assay for human p53 Transcription Factor (AID 2282994). To be noted: HepG2 p53 cis-element reporter, Attagene mRNA; actives raise or lower the signal. Summed up: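 HepG2, transient MRTU transfection (cis promoter elements, endogenous TFs); 24 h dosing; RNA isolation, RT-PCR, 6-FAM primer extension, HpaI digest, CE fluorescence; bidirectional fit vs DMSO.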
Chain of Cellular tumor antigen p53 (Homo sapiens) (P04637 whole entry, looked up): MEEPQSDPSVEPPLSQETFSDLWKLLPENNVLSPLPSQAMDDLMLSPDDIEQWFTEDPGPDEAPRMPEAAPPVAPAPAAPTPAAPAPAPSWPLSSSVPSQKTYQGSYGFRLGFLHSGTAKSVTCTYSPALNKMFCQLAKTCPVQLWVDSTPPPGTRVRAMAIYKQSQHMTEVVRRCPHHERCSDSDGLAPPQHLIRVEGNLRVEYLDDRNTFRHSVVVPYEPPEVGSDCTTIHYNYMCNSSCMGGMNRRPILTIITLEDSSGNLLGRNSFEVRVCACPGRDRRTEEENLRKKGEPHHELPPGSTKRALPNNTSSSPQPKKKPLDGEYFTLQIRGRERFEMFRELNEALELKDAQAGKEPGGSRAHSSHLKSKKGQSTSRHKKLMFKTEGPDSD

Chain of Nuclear receptor subfamily 4 group A member 2 (Homo sapiens) (P43354 whole entry, looked up, the tested form may be a part): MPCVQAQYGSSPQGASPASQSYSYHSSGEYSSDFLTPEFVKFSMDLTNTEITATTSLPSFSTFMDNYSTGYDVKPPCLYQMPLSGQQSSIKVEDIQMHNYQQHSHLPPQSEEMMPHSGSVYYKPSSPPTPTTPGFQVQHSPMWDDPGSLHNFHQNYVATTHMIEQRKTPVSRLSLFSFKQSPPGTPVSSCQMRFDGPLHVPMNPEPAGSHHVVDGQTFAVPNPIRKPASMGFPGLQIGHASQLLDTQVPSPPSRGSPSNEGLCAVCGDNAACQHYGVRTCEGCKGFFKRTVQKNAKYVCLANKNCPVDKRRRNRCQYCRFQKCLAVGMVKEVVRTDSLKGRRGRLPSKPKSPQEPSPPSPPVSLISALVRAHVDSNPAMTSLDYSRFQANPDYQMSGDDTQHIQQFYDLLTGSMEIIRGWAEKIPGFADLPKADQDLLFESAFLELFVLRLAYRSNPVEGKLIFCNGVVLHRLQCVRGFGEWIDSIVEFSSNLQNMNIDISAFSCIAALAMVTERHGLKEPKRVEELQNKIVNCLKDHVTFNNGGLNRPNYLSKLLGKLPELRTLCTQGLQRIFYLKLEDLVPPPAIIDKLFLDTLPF
Chain of Transcriptional activator Myb (Homo sapiens) (P10242 whole entry, looked up): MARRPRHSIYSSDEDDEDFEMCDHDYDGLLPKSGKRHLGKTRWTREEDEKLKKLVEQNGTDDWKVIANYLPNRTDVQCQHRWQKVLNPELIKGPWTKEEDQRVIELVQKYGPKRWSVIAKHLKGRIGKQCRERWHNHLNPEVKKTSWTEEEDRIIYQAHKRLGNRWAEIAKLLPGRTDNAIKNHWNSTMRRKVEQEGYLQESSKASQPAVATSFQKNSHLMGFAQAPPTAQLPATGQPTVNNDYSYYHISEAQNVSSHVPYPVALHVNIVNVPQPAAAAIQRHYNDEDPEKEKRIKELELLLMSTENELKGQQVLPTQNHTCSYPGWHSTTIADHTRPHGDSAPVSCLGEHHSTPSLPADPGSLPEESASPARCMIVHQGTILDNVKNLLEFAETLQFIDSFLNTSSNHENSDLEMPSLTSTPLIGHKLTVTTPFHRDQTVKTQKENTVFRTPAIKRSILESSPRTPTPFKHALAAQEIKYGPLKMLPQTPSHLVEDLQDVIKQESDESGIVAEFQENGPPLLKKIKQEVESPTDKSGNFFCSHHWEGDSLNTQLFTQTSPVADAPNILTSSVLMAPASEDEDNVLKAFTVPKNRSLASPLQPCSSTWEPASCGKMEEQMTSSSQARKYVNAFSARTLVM
Chain of Estrogen-related receptor gamma (Homo sapiens) (P62508 whole entry, looked up, the tested form may be a part): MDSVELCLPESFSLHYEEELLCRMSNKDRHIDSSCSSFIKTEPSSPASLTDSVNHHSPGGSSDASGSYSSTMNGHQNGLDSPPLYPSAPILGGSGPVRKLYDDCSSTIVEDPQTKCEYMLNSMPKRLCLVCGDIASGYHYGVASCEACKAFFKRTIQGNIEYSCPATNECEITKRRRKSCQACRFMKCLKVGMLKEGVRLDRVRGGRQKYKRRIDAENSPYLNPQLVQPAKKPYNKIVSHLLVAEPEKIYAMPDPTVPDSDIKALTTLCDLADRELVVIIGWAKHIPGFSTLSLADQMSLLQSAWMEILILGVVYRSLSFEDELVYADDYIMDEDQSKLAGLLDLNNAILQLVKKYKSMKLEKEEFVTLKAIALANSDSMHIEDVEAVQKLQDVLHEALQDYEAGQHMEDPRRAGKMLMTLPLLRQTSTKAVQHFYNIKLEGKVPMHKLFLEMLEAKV
Chain of Myc proto-oncogene protein (Homo sapiens) (P01106 whole entry, looked up): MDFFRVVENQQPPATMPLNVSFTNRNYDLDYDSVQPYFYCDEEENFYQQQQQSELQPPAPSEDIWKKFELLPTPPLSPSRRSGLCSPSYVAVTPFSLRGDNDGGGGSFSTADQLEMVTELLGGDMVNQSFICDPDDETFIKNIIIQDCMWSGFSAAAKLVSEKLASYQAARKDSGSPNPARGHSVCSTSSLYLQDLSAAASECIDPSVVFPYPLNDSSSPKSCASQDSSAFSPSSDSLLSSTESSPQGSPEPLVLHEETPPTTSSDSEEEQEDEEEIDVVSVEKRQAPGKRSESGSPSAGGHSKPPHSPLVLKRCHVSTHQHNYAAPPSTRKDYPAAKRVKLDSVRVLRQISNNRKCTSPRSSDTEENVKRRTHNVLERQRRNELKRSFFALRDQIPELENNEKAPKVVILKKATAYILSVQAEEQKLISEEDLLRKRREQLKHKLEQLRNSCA
Chain of Oxysterols receptor LXR-alpha (Homo sapiens) (Q13133 whole entry, looked up, the tested form may be a part): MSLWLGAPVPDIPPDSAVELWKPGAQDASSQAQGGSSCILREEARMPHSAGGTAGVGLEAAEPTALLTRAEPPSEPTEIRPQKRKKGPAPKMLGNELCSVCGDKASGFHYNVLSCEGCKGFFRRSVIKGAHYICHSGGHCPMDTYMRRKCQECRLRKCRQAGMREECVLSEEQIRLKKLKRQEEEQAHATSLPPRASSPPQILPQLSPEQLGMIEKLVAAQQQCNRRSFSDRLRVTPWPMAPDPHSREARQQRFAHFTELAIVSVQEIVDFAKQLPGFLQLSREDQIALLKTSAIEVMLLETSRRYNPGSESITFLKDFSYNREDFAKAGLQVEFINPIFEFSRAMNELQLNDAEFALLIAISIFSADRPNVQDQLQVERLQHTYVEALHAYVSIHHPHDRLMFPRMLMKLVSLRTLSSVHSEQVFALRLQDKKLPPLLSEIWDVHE
Chain of Oxysterols receptor LXR-beta (Homo sapiens) (P55055 whole entry, looked up, the tested form may be a part): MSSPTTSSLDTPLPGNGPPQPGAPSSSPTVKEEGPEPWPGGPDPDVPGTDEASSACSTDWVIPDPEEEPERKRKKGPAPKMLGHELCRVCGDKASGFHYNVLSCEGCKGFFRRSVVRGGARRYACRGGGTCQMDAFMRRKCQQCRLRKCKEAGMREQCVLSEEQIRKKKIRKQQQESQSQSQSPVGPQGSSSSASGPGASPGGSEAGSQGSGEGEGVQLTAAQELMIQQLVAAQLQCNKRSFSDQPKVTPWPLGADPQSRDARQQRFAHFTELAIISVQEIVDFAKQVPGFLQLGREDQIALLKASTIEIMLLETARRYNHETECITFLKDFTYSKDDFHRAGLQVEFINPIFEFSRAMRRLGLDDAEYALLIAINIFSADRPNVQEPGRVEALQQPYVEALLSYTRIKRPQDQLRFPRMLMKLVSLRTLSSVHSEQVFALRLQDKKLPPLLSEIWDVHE
Chain of Hepatocyte nuclear factor 4-alpha (Homo sapiens) (P41235 whole entry, looked up, the tested form may be a part): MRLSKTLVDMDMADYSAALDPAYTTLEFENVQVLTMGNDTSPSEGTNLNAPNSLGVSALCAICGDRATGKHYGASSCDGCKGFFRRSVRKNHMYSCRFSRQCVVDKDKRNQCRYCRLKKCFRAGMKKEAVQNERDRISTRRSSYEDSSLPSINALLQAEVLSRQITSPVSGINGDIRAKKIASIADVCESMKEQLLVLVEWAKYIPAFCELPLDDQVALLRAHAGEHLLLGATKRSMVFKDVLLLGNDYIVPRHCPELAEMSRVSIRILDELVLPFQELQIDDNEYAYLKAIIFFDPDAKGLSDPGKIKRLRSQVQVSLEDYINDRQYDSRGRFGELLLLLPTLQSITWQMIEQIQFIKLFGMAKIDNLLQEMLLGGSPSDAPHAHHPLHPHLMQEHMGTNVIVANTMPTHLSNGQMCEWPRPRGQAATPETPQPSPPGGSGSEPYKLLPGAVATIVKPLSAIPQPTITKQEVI
Chain of Nuclear respiratory factor 1 (Homo sapiens) (Q16656 whole entry, looked up): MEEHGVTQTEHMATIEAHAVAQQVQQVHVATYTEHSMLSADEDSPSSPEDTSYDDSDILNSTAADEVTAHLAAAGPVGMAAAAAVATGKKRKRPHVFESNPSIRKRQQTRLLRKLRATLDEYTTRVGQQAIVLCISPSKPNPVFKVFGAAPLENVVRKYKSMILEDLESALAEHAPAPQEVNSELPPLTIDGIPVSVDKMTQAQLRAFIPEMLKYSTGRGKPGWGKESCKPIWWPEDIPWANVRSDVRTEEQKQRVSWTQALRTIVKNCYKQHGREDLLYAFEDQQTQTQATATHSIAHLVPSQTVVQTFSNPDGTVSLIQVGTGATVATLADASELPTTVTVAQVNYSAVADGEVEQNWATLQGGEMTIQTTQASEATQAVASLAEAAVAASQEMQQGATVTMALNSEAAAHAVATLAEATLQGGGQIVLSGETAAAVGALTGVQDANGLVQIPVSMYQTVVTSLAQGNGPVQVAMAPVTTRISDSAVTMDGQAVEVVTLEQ

Turning to `CC1(C(=O)Nc2ccc(O)c(Cl)c2Cl)CCCCC1`, the outcome in test [1], in test [3], in [4], in [5], in test [6] and in test [7] was inactive. The call in test [8], in [9], in test [10], in test [13] and in test [14] was inactive. Besides, the AC50 was 50 µM (active) in test [2], 8.84 µM (active) in test [11] and 22.2 µM (active) in [12].
`CCc1cccc(C)c1N(C(=O)CCl)C(C)COC` (stereo not given): the call in test [1], in [5], in test [15], in test [7], in test [8] and in test [9] was inactive. For the same compound, the compound was called inactive in test [10], in test [13] and in test [14]. For the same compound, the AC50 in [11] was 5.18 µM (active); in [12], 14.2 µM (active).
In the case of `CCCCN(CC)c1c([N+](=O)[O-])cc(C(F)(F)F)cc1[N+](=O)[O-]`, the outcome in test [1], in test [16], in [2], in test [5], in [15] and in test [6] was inactive. The compound was classed as inactive in test [7], in test [17], in test [8], in test [9], in test [10] and in test [13]. In [14], the result was inactive. Also, the AC50 was 6.46 µM (active) in test [11] and 12.7 µM (active) in test [12].
As for `CCC(=O)Nc1ccc(Cl)c(Cl)c1`, the compound was classed as inactive in test [18], in test [2], in [3], in [4], in test [5] and in test [15]. Also, the call in [6], in test [7], in [9], in test [12], in [19] and in test [13] was inactive. Besides, the result in test [14] was inactive. Further, the results for the AC50 in test [8] and in test [11] were 10.5 µM (active) and 30.7 µM (active), respectively.

In general, AC50 refers to the midpoint of the concentration-response curve, whichever way the signal moves.
